Experimental data as given in PubChem BioAssay (NCI).
About 83,000 compounds went through this panel and 20% of them were active in at least one assay; those are over-represented in the sample as a whole.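 Compound tested at a single concentration for 48 hours in 96-well plates; a percent growth value below 10 was scored as active.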 The source made the active and inactive calls.

How the values were obtained:
Experiment in all cases: NCI-60 one-dose screen, 48 h (100 = growth as untreated, 0 = no growth, -100 = all killed)
Details in all cases: 10 µM unless noted
[1] = system: SR leukemia
[2] = system: RPMI-8226 leukemia
[3] = system: OVCAR-8 ovarian
[4] = system: OVCAR-5 ovarian
[5] = system: OVCAR-4 ovarian
[6] = system: SK-OV-3 ovarian
[7] = system: IGROV1 ovarian
[8] = system: OVCAR-3 ovarian
[9] = system: HS 578T breast
[10] = system: NCI/ADR-RES ovarian
[11] = system: T-47D breast
[12] = system: BT-549 breast
[13] = system: MDA-MB-435 melanoma
[14] = system: SW-620 colon
[15] = system: MCF7 breast
[16] = system: HCT-116 colon
[17] = system: HCC-2998 colon
[18] = system: KM12 colon

Measured: growth

CCCCCCCCNc1ncnc2c1ncn2Cc1nnc2c3ccccc3c(Cl)nn12
inactive: [1] 16.7% | [2] 35.4% | [3] 30% | [4] 102% | [5] 42.9% | [7] 31.4% | [8] 58% | [9] 54.3% | [10] 35.3% | [11] 26.5% | [12] 28% | [13] 46% | [14] 56.8% | [15] 41.4% | [16] 31.2% | [17] 76.3% | [18] 65.3%
active: [6] 4.2%

CCc1ccc(Cc2cnc(NC(=O)c3cc(C)oc3C)s2)cc1
inactive: [1] 19.5% | [2] 51% | [3] 52.9% | [4] 55.2% | [5] 54.7% | [6] 52.8% | [7] 43% | [8] 16.7% | [9] 23.6% | [10] 34.1% | [11] 34.4% | [12] 44.8% | [14] 18.3% | [15] 16.5% | [16] 20.4% | [17] 58.3% | [18] 22%
active: [13] -21.5%

O=C(c1ccccc1)[C@@H](c1ccccc1)[C@]1(O)C(=O)Nc2ccccc21
inactive: [1] 102% | [2] 100% | [3] 92.6% | [4] 82.1% | [5] 98.7% | [6] 84% | [7] 98.4% | [8] 94.2% | [9] 93.3% | [10] 102% | [11] 85.2% | [12] 95% | [13] 98.4% | [14] 100% | [15] 92.4% | [16] 96.6% | [17] 104% | [18] 85.5%

Cc1c(-c2cnc3ccc(Cl)cc3c2C(=O)O)nnn1-c1ccc(Cl)cc1
inactive: [1] 95.9% | [2] 105% | [3] 101% | [4] 89.9% | [5] 106% | [6] 90.4% | [7] 108% | [8] 110% | [9] 109% | [10] 101% | [11] 88% | [12] 82% | [13] 105% | [14] 112% | [15] 98.5% | [16] 76.7% | [17] 102% | [18] 109%

N#Cc1c(-c2ccc(Cl)cc2)nc(NN=Cc2cccc(Cl)c2)nc1N1CCOCC1
active: [1] 8.74%
inactive: [2] 65.1% | [3] 96.7% | [4] 103% | [5] 94.3% | [6] 111% | [7] 75.2% | [8] 87.4% | [9] 96.6% | [10] 89.2% | [11] 76.6% | [12] 93.6% | [13] 92% | [14] 53.3% | [15] 85.9% | [16] 70.8% | [17] 105% | [18] 84%

COc1ccc(NC(=O)c2ccc(Cl)cc2Cl)cc1
inactive: [1] 98.2% | [2] 101% | [3] 98.6% | [4] 101% | [5] 78.7% | [6] 106% | [7] 106% | [8] 106% | [9] 96.8% | [10] 97.5% | [11] 94.5% | [12] 101% | [13] 88.3% | [14] 95% | [15] 93.8% | [16] 99.4% | [17] 105% | [18] 99.1%

COc1ccc(/C=N\NC(=O)c2ccc3nc(-c4ccc(Cl)cc4)[nH]c3c2)cc1
inactive: [2] 59.2% | [3] 31.3% | [4] 77.3% | [6] 72.3% | [7] 14.6% | [8] 20.1% | [9] 32.3% | [10] 73.6% | [11] 23.3% | [12] 56.9% | [13] 68.5% | [14] 24.4% | [15] 16.7% | [16] 19% | [17] 51.1% | [18] 17.3%
active: [1] 0.647% | [5] -30.6%

Cc1ccc(C(F)(F)F)cc1N1CCN(C(=O)[C@H]2C[C@H]2c2ccc(C(F)(F)F)nc2)CC1
inactive: [1] 76% | [2] 66.1% | [3] 89.9% | [4] 85.6% | [5] 92% | [6] 84.2% | [7] 74.7% | [8] 93.4% | [9] 91.4% | [10] 91.6% | [11] 68.4% | [12] 88.2% | [13] 103% | [14] 105% | [15] 91.2% | [16] 93.4% | [17] 101% | [18] 91.8%

CCCCCCCCCCCCCCCCCCOc1ccccc1CC(=O)OCC[N+]1(C)CCCCC1
inactive: [1] 10% | [3] 21.9% | [4] 54.8% | [5] 32% | [6] 96.6% | [8] 61.7% | [9] 62.3% | [10] 92.3% | [11] 66.9% | [12] 58% | [13] 57% | [14] 68.3% | [15] 51.1% | [16] 30.2% | [17] 40.3% | [18] 86.5%
active: [2] -10.2% | [7] -32.1%

c1ccc2[nH]c(-c3ccc(-c4nccc5c4[nH]c4ccccc45)cc3)nc2c1
inactive: [2] 61.1% | [3] 16.5% | [4] 129% | [5] 23% | [6] 104% | [7] 94.5% | [9] 73.7% | [10] 62.6% | [11] 34.4% | [12] 73.7% | [13] 59.7% | [14] 68.5% | [15] 30.4% | [16] 16.3% | [17] 74% | [18] 76.6%
active: [1] -4.29% | [8] -24.2%

CCN=c1sc2c(n1NC(=O)c1cc3ccc1CCc1ccc(cc1)CC3)C(=O)c1ccccc1C2=O
active: [1] -3.66% | [2] -33.6% | [3] -82.6% | [4] -77.4% | [5] -98.4% | [7] -39.8% | [8] -18.8% | [9] -8.98% | [10] -22.8% | [11] -19.8% | [12] -97.4% | [13] -97.1% | [14] -56.6% | [15] -63.1% | [16] -50.9% | [17] -37.9% | [18] -29.9%
inactive: [6] 62%

COC(=O)[C@H](C)NC(=O)[C@@H]1CCCN1C(=O)CNC(=O)[C@H](C)N
inactive: [1] 114% | [2] 116% | [3] 105% | [4] 114% | [5] 89.1% | [6] 102% | [7] 109% | [8] 112% | [9] 99.8% | [10] 106% | [11] 97.6% | [12] 109% | [13] 102% | [14] 105% | [15] 110% | [16] 99.6% | [17] 106% | [18] 104%

CCN1C(=O)N(CC)C2C1NC(=S)N2/N=C/C=C/c1ccccc1 (stereo unspecified)
active: [1] 7.76% | [2] -8.74% | [3] 6.3% | [8] -8.49% | [10] 0.601% | [12] -10.3% | [13] -42.1% | [16] 5.71% | [18] 8.65%
inactive: [4] 59.6% | [5] 46.9% | [6] 20.4% | [7] 21% | [9] 13.6% | [11] 46.5% | [14] 25.6% | [15] 13.8% | [17] 19%

Cc1cc2c(C(C)C)c(O)c(O)c(/C=N/O)c2c(O)c1-c1c(C)cc2c(C(C)C)c(O)c(O)c(/C=N/O)c2c1O
active: [1] 4.52% | [3] 8.35%
inactive: [2] 15% | [4] 48.3% | [5] 28.7% | [6] 18.2% | [7] 38.5% | [8] 25.6% | [9] 41.9% | [10] 44% | [11] 10.2% | [12] 23.8% | [13] 37.4% | [14] 23.2% | [15] 15.3% | [16] 18% | [17] 16.1% | [18] 26%

O=c1ccc2nc(-c3ccccc3)nn(-c3ccccn3)c-2c1
inactive: [2] 35.8% | [3] 80% | [4] 117% | [5] 83.5% | [6] 83.9% | [7] 89% | [9] 101% | [10] 101% | [12] 108% | [13] 94.6% | [16] 42.7% | [17] 103% | [18] 104%
active: [1] 1.2% | [8] -14.9% | [11] -40.9% | [14] -46.2% | [15] -37.1%

Cc1cccc(CN(Nc2ccccc2)c2ccccc2)n1
inactive: [1] 93% | [2] 96.3% | [3] 98.5% | [4] 102% | [5] 109% | [6] 104% | [7] 127% | [8] 99.5% | [9] 109% | [10] 102% | [11] 87.2% | [12] 111% | [13] 103% | [14] 107% | [15] 93.3% | [16] 95.5% | [17] 112% | [18] 110%

[2H]C([2H])([2H])Oc1ccc(/C=C/C(=O)/C=C(/C=C/c2ccc(OC([2H])([2H])[2H])c(OC([2H])([2H])[2H])c2OC([2H])([2H])[2H])OB(F)F)c(OC([2H])([2H])[2H])c1OC([2H])([2H])[2H]
active: [1] 8.05% | [3] 9.4% | [16] 6.6%
inactive: [2] 18.9% | [4] 91.1% | [5] 65.2% | [6] 103% | [7] 57.1% | [8] 14.5% | [9] 60% | [10] 54.6% | [11] 51.7% | [12] 78.6% | [13] 26.7% | [14] 18.4% | [15] 28.2% | [17] 120% | [18] 81.3%
